# “And” between values parts separate entries of the source, which are not always exact repeats. Equal entries are not always repeated. Structures can show the parent of a compound that is named as a salt. Hit rate of the full screen: of about 5,800 compounds, about 620 (11%) showed activity. The sample as a whole holds a higher share of actives than the screen did. A number with no mark means an inactive call.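 How the source made its calls: active = score above a cut-off or among the top three wells of a plate; in these data no inactive exceeds 0.85.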
# Test system: primary human hepatic stellate cells (donor 1)
# Experiment: scaled lipid accumulation score (0 = DMSO-like, 1 = nortriptyline-like); higher = stronger HSC inactivation (lipid re-accumulation), active = hit call of the paper
# Conditions: 48 h
# [1] = library stock concentration: 1 mM
# [2] = library stock concentration: 80 uM
# [3] = library stock concentration: 400 uM
# [4] = library stock concentration: 2 mM
# [5] = library stock concentration: 10 mM
# [6] = library stock concentration: 3.33 mM
compound,measurement,setting,value
O=C(OCc1ccccc1)[C@H](O)c1ccccc1 [(R)-benzyl Mandelate],scaled lipid accumulation score,[1],≤ 0
C=C(C)[C@@H](CC=C(C)C)C[C@@]12C[C@@H](CC=C(C)C)C(C)(C)[C@@](CC=C(C)C)(C(=O)C(C(=O)c3ccc(O)c(O)c3)=C1O)C2=O [Garcinol],scaled lipid accumulation score,[2],≤ 0
same,scaled lipid accumulation score,[3],≤ 0
same,scaled lipid accumulation score,[4],≤ 0
same,scaled lipid accumulation score,[5],≤ 0
C[C@@H](N)C1CCC(C(=O)Nc2ccncc2)CC1 (some centres undefined),scaled lipid accumulation score,[6],≤ 0
O=C(O)CCCC[C@@H]1CCSS1 [Thioctic acid],scaled lipid accumulation score,[5],≤ -0.027
CC/C(=C\C(=N\O)C(N)=O)C(C)[N+](=O)[O-] (centres undefined),scaled lipid accumulation score,[1],≤ 0
CC(C)CCC[C@@H](C)CCC[C@@H](C)CCCC(C)CC(=O)O (some centres undefined) [Phytanic Acid],scaled lipid accumulation score,[1],0.028
O=C(NCCS(=O)(=O)c1ccc(C(F)(F)F)cn1)c1ccc(Cl)cc1,scaled lipid accumulation score,[6],≤ -0.009
same,scaled lipid accumulation score,[5],≤ 0
Cc1nc(Nc2ncc(C(=O)Nc3c(C)cccc3Cl)s2)cc(N2CCN(CCO)CC2)n1 [Dasatinib],scaled lipid accumulation score,[2],≤ 0
same,scaled lipid accumulation score,[3],0.238
same,scaled lipid accumulation score,[4],0.602
same,scaled lipid accumulation score,[6],0.43
same,scaled lipid accumulation score,[5],0.646 and 0.707
C=CC(=O)Nc1cccc(Sc2nc(Nc3ccc(N4CCN(C)CC4)cc3)ncc2Cl)c1,scaled lipid accumulation score,[6],≤ 0
same,scaled lipid accumulation score,[5],0.466
Cc1nc(Nc2ncc(C(=O)Nc3c(C)cccc3Cl)s2)cc(N2CCN(CCO)CC2)n1 [listing 1 of 2 here],scaled lipid accumulation score,[4],1.18 (active)
same,scaled lipid accumulation score,[5],1.48 (active)
Cc1nc(Nc2ncc(C(=O)Nc3c(C)cccc3Cl)s2)cc(N2CCN(CCO)CC2)n1 [listing 2 of 2 here],scaled lipid accumulation score,[3],0.775
same,scaled lipid accumulation score,[5],0.677
O=S(=O)(c1ccccc1)N(CC(F)(F)F)c1ccc(C(O)(C(F)(F)F)C(F)(F)F)cc1,scaled lipid accumulation score,[1],0.1
same,scaled lipid accumulation score,[6],0.164
same,scaled lipid accumulation score,[5],0.741 and 0.112
CN1CCCC(CC2c3ccccc3Sc3ccccc32)C1.Cl.O (centres undefined) [Metixene hydrochloride],scaled lipid accumulation score,,1.12 (active)
N#Cc1ccc2c(c1)N(CCCN1CCC(O)CC1)c1ccccc1S2 [Periciazine],scaled lipid accumulation score,[5],0.107
CN1CCN(C2Cc3ccccc3Sc3ccc(Cl)cc32)CC1 (centres undefined),scaled lipid accumulation score,[5],0.378
"C[C@@H](O)CCC[C@@H](O)/C=C/[C@H]1C(O)CC(O)C1CCCCCCC(=O)O (stereo partly drawn) [15(R),19(R)-hydroxy Prostaglandin F1.alpha.]",scaled lipid accumulation score,[1],≤ 0
CCc1c2c(nc3ccc(OC(=O)N4CCC(N5CCCCC5)CC4)cc13)-c1cc3c(c(=O)n1C2)COC(=O)[C@]3(O)CC [Irinotecan HCl Trihydrate],scaled lipid accumulation score,[6],≤ 0
same,scaled lipid accumulation score,[5],0.228
CC[C@@]1(O)C(=O)OCc2c1cc1n(c2=O)Cc2cc3c(CN(C)C)c(O)ccc3nc2-1,scaled lipid accumulation score,[5],≤ 0
CCc1c2c(nc3ccc(O)cc13)-c1cc3c(c(=O)n1C2)COC(=O)[C@]3(O)CC,scaled lipid accumulation score,[6],≤ 0
same,scaled lipid accumulation score,[5],0.297 and ≤ -0.001
CCc1c2c(nc3ccc(OC(=O)N4CCC(N5CCCCC5)CC4)cc13)-c1cc3c(c(=O)n1C2)COC(=O)[C@]3(O)CC [Irinotecan hydrochloride],scaled lipid accumulation score,[5],0.299
CCc1c2c(nc3ccc(OC(=O)N4CCC(N5CCCCC5)CC4)cc13)-c1cc3c(c(=O)n1C2)COC(=O)[C@]3(O)CC,scaled lipid accumulation score,[5],0.226
CC[C@@]1(O)C(=O)OCc2c1cc1n(c2=O)Cc2cc3c(CN(C)C)c(O)ccc3nc2-1 [Topotecan hydrochloride hydrate],scaled lipid accumulation score,[5],≤ -0.055
CC[C@@]1(O)C(=O)OCc2c1cc1n(c2=O)Cc2cc3c(CN(C)C)c(O)ccc3nc2-1 [Topotecan hydrochloride],scaled lipid accumulation score,library stock concentration: 4.4 mM,0.131
same,scaled lipid accumulation score,[5],0.196
CCc1c2c(nc3ccc(OC(=O)N4CCC(N5CCCCC5)CC4)cc13)-c1cc3c(c(=O)n1C2)COC(=O)[C@]3(O)CC [Irinotecan],scaled lipid accumulation score,[6],0.151
same,scaled lipid accumulation score,[5],0.025
CC[C@@]1(O)C(=O)OCc2c1cc1n(c2=O)Cc2cc3c(CN(C)C)c(O)ccc3nc2-1 [Topotecan],scaled lipid accumulation score,library stock concentration: 4.7 mM,≤ 0
CCc1c2c(nc3ccc(OC(=O)N4CCC(N5CCCCC5)CC4)cc13)-c1cc3c(c(=O)n1C2)COC(=O)[C@]3(O)CC [IRINOTECAN HCl )trihydrate)],scaled lipid accumulation score,[5],1.1 (active)
CC[C@@]1(O)C(=O)OCc2c1cc1n(c2=O)Cc2cc3c(CN(C)C)c(O)ccc3nc2-1 [Topotecan HCl],scaled lipid accumulation score,[6],≤ 0
same,scaled lipid accumulation score,[5],≤ 0
N=C(N)N [Guanidine HCl],scaled lipid accumulation score,[6],≤ 0
same,scaled lipid accumulation score,[5],≤ -0.001
N=C(N)N,scaled lipid accumulation score,[5],≤ 0
CCCCC[C@H](O)/C=C/[C@H]1OC(O)C[C@H](O)[C@@H]1CCCCCCC(=O)O (some centres undefined) [Thromboxane B1],scaled lipid accumulation score,[1],0.131
C#CCCCCCCCCCCCC(O)CC(O)CO (centres undefined) [Avocadyne],scaled lipid accumulation score,[5],0.005
COc1ccccc1N1CCN(CCCNc2cc(=O)n(C)c(=O)n2C)CC1,scaled lipid accumulation score,[5],≤ 0
COc1ccccc1N1CCN(CCCCNC(=O)c2ccc(-c3ccc(C(C)=O)cc3)cc2)CC1,scaled lipid accumulation score,[5],0.934 (active)
COc1ccccc1N1CCN(CCCNc2cc(=O)n(C)c(=O)n2C)CC1 [Urapidil],scaled lipid accumulation score,[5],≤ -0.027
COc1ccccc1N1CCN(CCCNc2cc(=O)n(C)c(=O)n2C)CC1 [Urapidil HCl],scaled lipid accumulation score,[6],≤ 0
same,scaled lipid accumulation score,[5],≤ 0
COc1ccccc1N1CCN(CCCCNC(=O)c2ccc3ccccc3c2)CC1 [listing 1 of 2 here],scaled lipid accumulation score,,0.307
COc1ccc2cccc(N3CCN(CCNC(=O)c4ccc(F)cc4)CC3)c2c1,scaled lipid accumulation score,[5],0.585
Cc1cccc(C(=O)NCN2CCN(c3ccccc3C#N)CC2)c1,scaled lipid accumulation score,[5],0.009
"Cc1cccc(C(=O)NCN2CCN(c3ccccc3C#N)CC2)c1 [PD 168,077 maleate]",scaled lipid accumulation score,[5],≤ 0
"COc1ccccc1N1CCN(CCCNc2c(C)c(=O)n(C)c(=O)n2C)CC1 [Urapidil, 5-Methyl-]",scaled lipid accumulation score,[5],≤ 0
Cl.O=C(NCCCCN1CCN(c2cccc(Cl)c2Cl)CC1)c1ccc2c(c1)Cc1ccccc1-2,scaled lipid accumulation score,[5],0.884 (active)
COc1cccc(C(=O)NCCN2CCN(c3ccc(Cl)cc3)CC2)c1,scaled lipid accumulation score,[5],0.314
COc1ccccc1N1CCN(CCCNc2cc(=O)n(C)c(=O)n2C)CC1 [Urapidil hydrochloride],scaled lipid accumulation score,,≤ 0
same,scaled lipid accumulation score,[5],≤ 0 and 0.02
COc1ccccc1N1CCN(CCCCNC(=O)c2ccc3ccccc3c2)CC1 [listing 2 of 2 here],scaled lipid accumulation score,[5],1.01 (active)
Cc1nccnc1N1CCCCC1,scaled lipid accumulation score,[5],≤ 0
CCCCCC/C=C\CCCC(=O)CC(=O)N[C@H]1CCOC1=O [N-3-oxo-tetradec-7(Z)-enoyl-L-Homoserine lactone],scaled lipid accumulation score,[1],≤ 0
Cc1ccc(-c2c(-c3nn(C)c4ncnc(N5CC[C@H](N6CCCCC6)C5)c34)cnn2C)cc1,scaled lipid accumulation score,[6],≤ 0
same,scaled lipid accumulation score,[5],0.091
"CCCCCC(=O)CC[C@H]1[C@H](O)CC(=O)[C@@H]1CCCCCCC(=O)O [13,14-dihydro-15-keto Prostaglandin E1]",scaled lipid accumulation score,[1],≤ 0
Cc1cc(Nc2nc(N[C@@H](C)c3ccc(F)cc3)c(C#N)cc2F)n[nH]1,scaled lipid accumulation score,[3],≤ -0.005
same,scaled lipid accumulation score,[4],≤ -0.005
same,scaled lipid accumulation score,[6],≤ 0
same,scaled lipid accumulation score,[5],0.387 and 0.197
O=S(=O)(NO)c1ccccc1 [Piloty's Acid],scaled lipid accumulation score,[1],≤ 0
Cn1cnc2cc3c(Nc4cccc(Br)c4)ncnc3cc21,scaled lipid accumulation score,[6],0.044
CCCCCC=CCC=CCCCCCCCC(=O)OC(CO)CO [2-Linoleoyl Glycerol],scaled lipid accumulation score,[1],0.053
C[C@@H]1C[C@H]2O[C@@H]2/C=C\C=C\C(=O)Cc2c(Cl)c(O)cc(O)c2C(=O)O1 [Radicicol],scaled lipid accumulation score,[1],0.383
O=C(O)CCC/C=C\C[C@@H]1[C@@H](CCC(=O)CCc2ccccc2)[C@H](O)C[C@@H]1O [15-keto Latanoprost (free acid)],scaled lipid accumulation score,[1],≤ 0
CCCCC(CC)CN1CCC(n2cc(CNC)nn2)CC1 (centres undefined),scaled lipid accumulation score,[5],0.988 (active)
CCCCC(CC)CN1CN(CC(CC)CCCC)CC(C)(N)C1 (centres undefined) [Hexetidine],scaled lipid accumulation score,,≤ 0
same,scaled lipid accumulation score,[5],0.342
CNCc1cn(C2CCN(CCC(C)CC(C)(C)C)CC2)nn1 (centres undefined),scaled lipid accumulation score,[5],1.05 (active)
CCCCc1ccc(N=CNO)c(C)c1,scaled lipid accumulation score,[1],0.03
CC(O)(CC(=O)O)CC(=O)O,scaled lipid accumulation score,[5],0.023
CC1(C)[C@H]2CC[C@@]1(C)C(=O)C2 [1r-camphor],scaled lipid accumulation score,[5],≤ 0
O=C(O)[C@H](O)c1ccccc1 [R-(-)-Mandelic Acid],scaled lipid accumulation score,[1],0.02
CSC(=N)NCCC[C@H](N)C(=O)O [S-Methyl-L-thiocitrulline acetate],scaled lipid accumulation score,[5],≤ -0.02
O=C(Nc1ncc(SCCN2CCCC2)s1)[C@]1(c2ccc(S(=O)(=O)C3CC3)cc2)C[C@H]1C1CCCCC1,scaled lipid accumulation score,[5],0.143
O=C(Nc1ncc(SCCN2CCCC2)s1)[C@]1(c2ccc(S(=O)(=O)C3CC3)cc2)C[C@@H]1C1CCCCC1,scaled lipid accumulation score,[6],1.12 (active)
Cn1cccc1/C=C1\C(=O)NC(=O)c2ccccc21,scaled lipid accumulation score,[5],0.017
O=C(Nc1ccccc1)N[C@@H]1C[C@@H](C(=O)O)Nc2cc(Cl)cc(Cl)c21,scaled lipid accumulation score,[5],≤ 0
CC(N)(C(=O)O)c1ccc(C(=O)O)cc1 (centres undefined),scaled lipid accumulation score,[5],0.151
NC(=O)c1c(NC(=O)C2CC2)sc2c1CCCC2,scaled lipid accumulation score,[2],≤ -0.001
same,scaled lipid accumulation score,[3],≤ -0.001
same,scaled lipid accumulation score,[4],≤ -0.001
same,scaled lipid accumulation score,[5],0.118
"CCN(CC)C(=O)c1ccc(Nc2nc(OCC3CCCCC3)c3[nH]cnc3n2)cc1 [Cdk2 Inhibitor IV, NU6140]",scaled lipid accumulation score,[6],≤ 0
CC1OC2(CS1)CN1CCC2CC1 (centres undefined) [Cevimeline hydrochloride],scaled lipid accumulation score,[5],≤ 0

# From the supplement of paper PMC9135407
